Test results: PubChem BioAssay AID1159580 (chemical genetic matrix, 2015)
Where “and” joins values, the source holds several entries; their conditions need not be identical. Identical values can stand only once. The whole screen tested about 5,500 compounds, of which about 2,000 (36%) were called active. About 18% were inconclusive and are not listed. Cut-off read from the data, not from the text of the source: active = normalized growth mostly below about 0.91 (no sharp cut-off); inconclusive = no clear call, values can overlap the other calls; inactive = mostly above about 0.92. The list shows a part of the results.

Experiment: chemical genetic growth profiling, strain panel (AID 1159580);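 note: tested at 20 µM; growth read once vehicle control cultures reached saturation at 30 °C; 1 = growth at the plate median or of vehicle wells; lower values mean less growth of the strain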
Details: S. cerevisiae deletion strains, growth OD

Measured: normalized growth

Cc1cc(=O)oc2c(O)c(O)ccc12
inactive: locus YAL021C, strain ccr4, hits give low values 0.981 | locus YAL026C, strain drs2, hits give low values 0.967 | locus YAL030W, strain snc1, hits give low values 0.964 | locus YBL061C, strain skt5, hits give low values 0.966 | locus YBR009C, strain hhf1, hits give low values 0.966 | locus YBR021W, strain FUR4, hits give low values 0.975 | locus YBR023C, strain chs3, hits give low values 0.975 | locus YBR171W, strain sec66, hits give low values 0.975 | locus YBR229C, strain ROT2, hits give low values 1 | locus YBR231C, strain swc5, hits give low values 0.978 | locus YBR279W, strain paf1, hits give low values 0.973 | locus YCL011C, strain gbp2, hits give low values 0.958 | locus YCL016C, strain dcc1, hits give low values 0.972 | locus YCL029C, strain bik1, hits give low values 0.999 | locus YCL061C, strain MRC1, hits give low values 0.992 | locus YCL069W, strain vba3, hits give low values 0.976 | locus YCR088W, strain abp1, hits give low values 0.965 | locus YDL005C, strain med2, hits give low values 0.958 | locus YDL035C, strain GPR1, hits give low values 1.01 | locus YDL040C, strain nat1, hits give low values 0.98 | locus YDL074C, strain BRE1, hits give low values 0.993 | locus YDL101C, strain DUN1, hits give low values 1.01 | locus YDL134C, strain PPH21, hits give low values 1.02 | locus YDL185W, strain tfp1, hits give low values 1 | locus YDL192W, strain arf1, hits give low values 1 | locus YDR001C, strain nth1, hits give low values 0.968 | locus YDR069C, strain doa4, hits give low values 0.963 | locus YDR101C, strain arx1, hits give low values 1.02 | locus YDR137W, strain rgp1, hits give low values 0.94 | locus YDR150W, strain NUM1, hits give low values 1.01 | locus YDR159W, strain sac3, hits give low values 0.967 | locus YDR162C, strain NBP2, hits give low values 1.02 | locus YDR195W, strain ref2 0.913 | locus YDR297W, strain sur2, hits give low values 0.979 | locus YDR318W, strain mcm21, hits give low values 0.993 | locus YDR334W, strain swr1, hits give low values 0.968 | locus YDR335W, strain msn5, hits give low values 0.981 | locus YDR388W, hits give low values 0.994 | locus YDR392W, strain spt3, hits give low values 0.973 | locus YDR502C, strain sam2, hits give low values 1 | locus YEL003W, strain gim4, hits give low values 0.976 | locus YEL037C, strain rad23, hits give low values 0.934 | locus YEL061C, strain CIN8 (second series), hits give low values 0.952 | locus YEL061C, strain CIN8, hits give low values 1 | locus YER015W, strain faa2, hits give low values 1 | locus YER016W, strain bim1, hits give low values 0.986 | locus YER110C, hits give low values 0.993 | locus YER111C, strain swi4, hits give low values 0.957 | locus YER155C, strain BEM2 (second series), hits give low values 0.987 | locus YER155C, strain BEM2, hits give low values 1.01 | locus YER167W, strain BCK2, hits give low values 1.01 | locus YFR010W, strain ubp6, hits give low values 0.947 | locus YGL078C, strain dbp3, hits give low values 1 | locus YGL086W, strain mad1, hits give low values 0.991 | locus YGL167C, strain pmr1, hits give low values 0.943 | locus YGL173C, strain kem1, hits give low values 0.987 | locus YGL227W, strain vid30, hits give low values 0.962 | locus YGL240W, strain doc1, hits give low values 0.979 | locus YGL248W, strain PDE1, hits give low values 1.01 | locus YGL253W, strain hxk2, hits give low values 0.974 | locus YGR135W, strain pre9, hits give low values 0.988 | locus YGR229C, strain SMI1, hits give low values 1 | locus YGR252W, strain gcn5, hits give low values 0.977 | locus YHR013C, strain ard1, hits give low values 0.942 | locus YHR027C, strain rpn1, hits give low values 0.973 | locus YHR030C, strain SLT2, hits give low values 1 and 0.999 | locus YHR079C, strain IRE1 (second series), hits give low values 1 | locus YHR079C, strain IRE1, hits give low values 0.983 | locus YHR094C, strain hxt1, hits give low values 1.02 | locus YHR129C, strain ARP1, hits give low values 1 | locus YHR142W, strain chs7, hits give low values 0.973 | locus YHR200W, strain rpn10, hits give low values 1.02 | locus YIL066C, strain RNR3, hits give low values 1.02 | locus YIL073C, strain SPO22, hits give low values 1.03 | locus YIL125W, strain kgd1, hits give low values 0.975 | locus YIR030C, strain dcg1, hits give low values 1 | locus YJL092W, strain hpr5, hits give low values 0.978 | locus YJL095W, strain BCK1 (second series), hits give low values 0.988 | locus YJL095W, strain BCK1, hits give low values 0.98 and 0.997 | locus YJL115W, strain asf1, hits give low values 0.975 | locus YJL129C, strain trk1, hits give low values 0.972 | locus YJL134W, strain LCB3, hits give low values 1.01 | locus YJL154C, strain vps35, hits give low values 0.976 | locus YJL164C, strain tpk1, hits give low values 0.985 | locus YJL166W, strain qcr8, hits give low values 1 | locus YJL168C, strain set2, hits give low values 0.993 | locus YJL187C, strain SWE1 (second series), hits give low values 1 | locus YJL187C, strain SWE1, hits give low values 0.976
